Assay results: paper PMC5540273 (PLoS ONE, 2017)

What follows are compounds tested on RPS6KA5(Kin.Dom.1-N-terminal). Settings: concentration: 1 μM, replicates: in singlicate; n = 1.
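Also: KINOMEscan kinase panel screen.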

SMILES	%Inh
Cl.O=S(=O)(c1cccc(F)c1)c1ccc(Nc2ncnc3cc(Br)sc23)cc1Cl [GSK306886]	0%
O=C(NCCCN1CCCC1=O)c1cnc(NCc2cc(Cl)ccc2Cl)nc1NC1CCNCC1	0%
Cl.Cn1ccc(-c2cccc(Nc3ccnc4cc(-c5nccs5)ccc34)c2)n1 [GW525701]	24%
CC(C)(C)OC(=O)NC1CCCN(c2cc(-c3ccc4c(N)n[nH]c4c3)nc(N)n2)C1 (stereo not drawn) [GSK2286096]	0%
Cn1ccc2ncnc(Nc3ccc(Oc4cccc(Cl)c4)c(Cl)c3)c21	19%
O=C(Nc1ccccc1)Nc1ccc(Oc2ccc3nccn3n2)cc1	0%
CSc1nn2c(=O)cc(N3CCOCC3)nc2n1Cc1cccc(Cl)c1Cl [GSK2347225]	11%
COC(=O)c1cccc(NC(=O)NCCNc2ccnc(Nc3ccc(F)cc3)n2)c1 [GSK1379883]	22%
CCn1c(-c2ccncc2)nc2cnccc21 [SB-735216]	0%
Fc1cccc(COc2ccc(Nc3ncnc4cc[nH]c34)cc2Cl)c1	2%
O=C(Nc1n[nH]c2nc(-c3ccco3)c(Br)cc12)c1ccc(CN2CCCC2)cc1.O=C(O)[C@H](O)[C@@H](O)C(=O)O [SB-742352]	0%
CCC(CC)(CC)n1cnc2c(N)ncnc21 [SKF-97620]	14%
O=C(CCO)NCCn1ccc2ncnc(Nc3ccc(Oc4cccc(C(F)(F)F)c4)c(Cl)c3)c21	3%
OCCOCCn1ccc2ncnc(Nc3ccc(Oc4cccc(Cl)c4)c(Cl)c3)c21	0%
Clc1cccc(-c2nc(Nc3ccncc3)c3ccccc3n2)c1 [GW873004]	32%
COc1ccc(NC(=O)c2ccc(-c3cc(-c4nnc(C)o4)ccc3C)cc2)cc1 [GW595885]	12%
O=C(Nc1ccccc1F)NC1CCN(c2ccnc(Nc3ccc(F)cc3)n2)C1 (stereo not drawn) [GSK1379722]	20%
Nc1nc(-c2ccc3c(N)n[nH]c3c2)cc(N2CCCCC2)n1 [GSK2228768]	6%

SMILES	%Inh
CN1CCC(n2cnc(-c3ccc(F)cc3)c2-c2ccnc(NC3CCNCC3)n2)CC1 [SB-229482]	1%
Clc1cc(Nc2ncnc3cc[nH]c23)ccc1OCc1ccccn1	3%
COc1cc2c(Nc3cccc(NC(=O)c4ccccc4)c3)ncnc2cc1OCCCN1CCOCC1 [GSK223810]	9%
CCc1nc(-c2cccc(N(C)S(=O)(=O)c3ccccc3)c2)c(-c2ccnc(Nc3ccc(N4CCN(C(C)=O)CC4)nc3)n2)s1 [GSK1645895]	0%
Cc1ccc(O)cc1Nc1cc(C(F)(F)F)nc2ccc(-c3ccncc3)cc12 [GW630823]	0%
c1ccc(-c2ccc3c(-c4ccnc(Nc5ccc6c(c5)OCCO6)n4)cnn3n2)cc1 [GW818941]	10%
CSc1ccc(NC2=C(c3ccccc3Cl)C(=O)NC2=O)cc1 [SB-342411]	5%
CS(=O)(=O)CCNCc1ccc(-c2ccc3ncnc(Nc4ccc(OCc5ccccc5)c(Cl)c4)c3c2)o1.Cl [GW574783]	28%
COc1cc2ncnc(Nc3ccc(OCc4ccccc4Br)c(Cl)c3)c2cc1OC.Cl [GI261590]	0%
CC(C)N1CCC(n2cnc(-c3ccc(F)cc3)c2-c2ccnc(N)n2)CC1 [SB-223132]	7%
Cn1cc(-c2ccc3c(c2)CCN3C(=O)Cc2cccc(C(F)(F)F)c2)c2c(N)ncnc21 [GSK2606414]	25%
COc1ccc(Nc2nccc(N3CCC(NC(=O)c4cccc(NC(C)=O)c4)C3)n2)cc1 (stereo not drawn) [GSK1379732]	9%
Nc1nc(-c2ccc3c(N)n[nH]c3c2)cc(N2CCC[C@@H](C(=O)Nc3ccccc3)C2)n1.O=C(O)C(F)(F)F.O=C(O)C(F)(F)F [GSK2288359]	0%
CN1c2ccc(-c3ccc(C(=O)NCCO)cc3)cc2-c2[nH]ncc2S1(=O)=O	0%
N#Cc1ccc(Oc2ccc(Nc3ncnc4cc[nH]c34)cc2Cl)cc1	20%
Cl.c1ccc(Cn2ncc3cc(Nc4ncnc5ccccc45)ccc32)cc1 [GW273749]	8%
Nc1nccc2scc(-c3ccc4c(c3)CCN4C(=O)Cc3cc(F)ccc3F)c12 [GSK2587663]	15%
Nc1nc(-c2cccnc2)c(-c2ccnc3ccccc23)s1 [GW684083]	26%
